The record followed here is PubChem BioAssay (NCI).

Structures are written as SMILES. About 83,000 compounds went through this panel and 20% of them were active in at least one assay; those are over-represented in the sample as a whole.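 Treatment: one concentration, 48 hours, 96-well format. Scoring: percent growth, with anything below 10 considered active.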 Unmarked numbers belong to inactive results. Calls of active or inactive are those of the source.

Holding throughout (experiment): NCI-60 one-dose screen, 48 h (100 = growth as untreated, 0 = no growth, -100 = all killed)
What all share (conditions): 10 µM unless noted

The subject of assay [1] is RPMI-8226 leukemia.
Assay [2] relates to OVCAR-8 ovarian.
The test system of assay [3] is OVCAR-5 ovarian.
Assay [4] relates to OVCAR-4 ovarian.
In assay [5] the test system is SK-OV-3 ovarian.
For assay [6], the system named is IGROV1 ovarian.
Assay [7] deals with OVCAR-3 ovarian.
Assay [8] relates to HS 578T breast.
In assay [9] the test system is NCI/ADR-RES ovarian.

`CC1(c2ccc(Br)cc2)NC(=O)NC1=O` (configuration not stated): the growth in [1] was 113%; in assay [2] it was 97.9%; in assay [3], 104%; in [4] it was 104%; in assay [5], 103%; in assay [6], 102%. For the same compound, the growth in assay [7] was 104%; in assay [8] it was 101%; in assay [9], 103%.

In the case of `Cc1c(CN(C)C)cc(C(C)C)cc1C(C)C`, the growth is 94.5% in [1]; 106% in [2]; 115% in assay [3]; 98.8% in [4]; 112% in assay [5]; 119% in [6]. For the same compound, the results for the growth in [7], in assay [8] and in assay [9] were 120%, 124% and 104%, respectively.

As for `C/C=C(/C)C(=O)OC1C=C(CO)C(=O)C(OC(=O)C2(C)OC2C)C1C(C)C` (configuration not stated), the growth in [1] was -37.4% (active); in [2] it was 4.08% (active); in assay [3], -40% (active); in [4] it was 13.6%; in [5], 44.3%; in assay [6], -31.2% (active). Besides, the growth in [7] is -46.9% (active); in [8] it was 30.9%; in assay [9], 6.41% (active).

Turning to `CCCCCCCCC(=O)Nc1ccc(O)cc1`, the growth in assay [1] is 82.3%; in [2] it was 95%; in assay [3], 106%; in assay [4] it was 95.3%; in assay [5], 100%; in assay [6], 93.7%. For the same compound, the values for the growth in [7], in [8] and in assay [9] were 102%, 103% and 82.9%, respectively.

As for `COc1ccc(-c2nc(Nc3nc4ccccc4[nH]3)nc(N)c2C#N)cc1`, the growth in assay [1] was 94%; in [2], 103%; in assay [3], 104%; in [4], 102%; in assay [5], 102%; in assay [6], 59.1%. Besides, the growth in assay [7] was 111%; in assay [8], 129%; in assay [9] it was 103%.

For the compound `CN1CCN(Cc2ccc(NC(=O)c3ccc(C#Cc4c(N)ncc5ccc(F)cc45)cc3)cc2C(F)(F)F)CC1`, the growth in assay [1] was -43.3% (active); in assay [2], -28.4% (active); in assay [3], -52.8% (active); in assay [4], -19.9% (active); in assay [5], 64%; in assay [6] it was -50.6% (active). In addition, the growth in assay [7] was -25.9% (active); in [8], 29.9%; in assay [9], -12.3% (active).

`C/C=C(/C)C(=O)OC1C=C(CO)C(=O)C(OC(=O)/C(C)=C\C)C1C(C)C` (configuration not stated): the growth in [1] is -39.4% (active); in assay [2] it was -22.7% (active); in assay [3], -76.6% (active); in assay [4], -48.8% (active); in assay [5] it was 16.4%; in assay [6], -77% (active). Besides, the growth in assay [7] is -89.1% (active); in assay [8], 28.8%; in assay [9], -6.28% (active).

`O=C(O)/C(Br)=C/c1c[nH]c2ccc(Br)cc12`: the growth was 114% in assay [1]; 106% in [2]; 90.6% in assay [3]; 59.7% in assay [4]; 171% in [5]; 98.2% in assay [6]. Also, the growth is 105% in assay [7], 105% in [8] and 102% in assay [9].

Take `COc1cc(OC)c(/C=C/c2ccc3ccccc3[n+]2C)c(OC)c1`: the growth in assay [1] is -20.9% (active); in assay [2] it was 9.25% (active); in assay [3] it was 22.3%; in assay [4], 28.8%; in assay [5], 27.1%; in assay [6], 14.8%. Besides, the growth in assay [7] is 1.43% (active); in assay [8], 34.4%; in assay [9] it was 97.4%.

Consider `COC(=O)c1cc(=O)nc(N/N=C/c2ccccc2O)s1`, for which the growth in [1] is 87.9%; in [2], 97.5%; in assay [3] it was 104%; in [4], 50.8%; in assay [5], 103%; in [6], 88.6%. Also, the growth in [7] was 88.6%; in assay [8] it was 108%; in assay [9], 89.3%.

In the case of `O=C(NC(=S)NNC(=S)NNc1ccccc1)c1ccccc1`, the growth in [1] is 19.8%; in assay [2], 20.9%; in assay [3], 59.7%; in assay [4] it was 84.8%; in assay [5], 89.9%; in assay [6] it was 33.4%. In addition, the growth in assay [7] is 71.6%; in assay [8], 15.2%; in assay [9], 75.4%.

As to `COc1cc2c(cc1OC)C(Cc1cc(OC)c(OC)cc1[N+](=O)[O-])=NCC2`, the growth was 78.1% in [1]; 98% in [2]; 73.6% in assay [3]; 91.6% in assay [4]; 89.8% in [5]; 98.1% in assay [6]. The results for the growth in assay [7], in [8] and in assay [9] were 95.4%, 87.8% and 81.8%, respectively.

Turning to `Nc1cc(N)c2nc(-c3ccccc3)c(NCCc3ccc(Cl)c(Cl)c3)nc2c1`, the growth in assay [1] was -60.6% (active); in assay [2], -90.6% (active); in [3], -76.9% (active); in [4], -85.5% (active); in [5] it was -80.7% (active); in [6], -77.8% (active). Moreover, the growth was -91.2% (active) in assay [7], -22.7% (active) in assay [8] and -54.3% (active) in assay [9].

With `CCN(CC)CCOC(=O)c1cccnc1`, the growth in assay [1] was 91.4%; in assay [2], 97.6%; in [3], 96.4%; in [4] it was 90.1%; in assay [5], 96.1%; in assay [6], 103%. Besides, the values for the growth in [7], in assay [8] and in [9] were 107%, 92% and 101%, respectively.

In the case of `COc1cc2oc(-c3ccc(NC(=O)c4ccccc4)cc3)cc(=O)c2c(OC)c1OC`, the growth is 73.7% in assay [1]; 77.9% in [2]; 86.6% in assay [3]; 64.6% in [4]; 101% in [5]; 84.2% in assay [6]. In addition, the growth in assay [7] is 92.9%; in assay [8] it was 80.7%; in assay [9], 89.4%.

For the compound `CCOc1ccc(Br)cc1/C=C(\C#N)c1ccc([N+](=O)[O-])cc1`, the growth in [1] was 84.7%; in [2], 70%; in assay [3] it was 94.6%; in [4], 45.2%; in assay [5], 44.4%; in assay [6], 71.4%. Besides, the growth was 65.8% in assay [7], 7.59% (active) in assay [8] and 85.2% in assay [9].

`O=C(CN1C(=O)NC(c2ccccc2)(c2ccccc2)C1=O)c1ccc(N2CCCC2)cc1`: the growth in assay [1] was 70.1%; in [2], 83.4%; in assay [3] it was 101%; in assay [4], 72.8%; in [5] it was 96.7%; in assay [6], 85.5%. The growth is 103% in assay [7], 87.7% in assay [8] and 67.2% in [9].

In the case of `O=C(Nc1cccc(Cn2c(=O)[nH]c3ccc(Oc4ncccn4)cc3c2=O)c1)c1cc(Cl)cc(Cl)c1`, the growth in assay [1] is 60.9%; in assay [2] it was 51.4%; in [3], 70%; in assay [4] it was 41.5%; in [5], 66.5%; in [6], 49%. The figures for the growth in assay [7], in [8] and in assay [9] were 81.2%, 56.7% and 86.3%, respectively.

`OCCN1CCCN(CCCN2c3ccccc3Sc3ccc(C(F)(F)F)cc32)CC1`: the growth was 42.2% in assay [1]; 91% in [2]; 83.9% in assay [3]; 54.4% in assay [4]; 77.3% in [5]; 41.3% in assay [6]. For the same compound, the growth in assay [7] is 78.7%; in assay [8], 29.1%; in [9], 73.5%.

With `Cc1ccc(S(=O)(=O)Nc2cccc(Cn3c(=O)[nH]c4ccc(Oc5ncccn5)cc4c3=O)c2)cc1`, the growth in assay [1] was 61.2%; in assay [2], 90.8%; in assay [3], 86.7%; in assay [4], 90.5%; in [5] it was 81.2%; in assay [6] it was 57.8%. In addition, the growth is 38.9% in assay [7], 89.3% in assay [8] and 93.3% in assay [9].

Turning to `CNc1nc2ncn(C)c2c(=O)[nH]1`, the growth in assay [1] is 97.4%; in [2], 104%; in assay [3], 86.7%; in assay [4] it was 93.8%; in [5], 104%; in [6] it was 94.2%. In addition, the growth in assay [7] was 113%; in [8], 105%; in [9] it was 92.6%.

Turning to `CCOC(=O)c1csc(-c2ccc(COC(=O)c3ccccc3)o2)n1`, the growth is 111% in assay [1]; 111% in assay [2]; 102% in assay [3]; 116% in assay [4]; 107% in assay [5]; 103% in assay [6]. For the same compound, the figures for the growth in assay [7], in assay [8] and in [9] were 116%, 111% and 109%, respectively.

Take `Br/C(=N\Nc1nn[nH]n1)c1ccccc1`: the growth was 102% in assay [1]; 103% in assay [2]; 102% in assay [3]; 107% in assay [4]; 98.6% in assay [5]; 111% in assay [6]. For the same compound, the figures for the growth in assay [7], in assay [8] and in assay [9] were 120%, 99.4% and 100%, respectively.

As for `CCOc1ccc(/C=N/NC(=O)c2cccc3ccccc23)cc1OCC`, the growth in assay [1] was 83.8%; in assay [2], 105%; in assay [3], 104%; in assay [4], 91.9%; in assay [5], 99.2%; in assay [6] it was 108%. Also, the growth was 96.4% in assay [7], 98.6% in [8] and 97.9% in assay [9].

Take `Cc1ncc(C(=O)Nc2ccc(CN3CCN(C)CC3)c(C(F)(F)F)c2)cc1C#Cc1cnc(NC2CC2)c2ncccc12`: the growth in assay [1] is -41.1% (active); in assay [2], -91.7% (active); in [3], -91.1% (active); in assay [4], -60.5% (active); in assay [5], 43.3%; in [6] it was -80.4% (active). Besides, the growth in assay [7] is -90.4% (active); in assay [8] it was 43%; in [9], -41.9% (active).

Turning to `COC(=O)C1CC(=O)N(C(=O)Nc2ccc(Cl)cc2Cl)C1` (configuration not stated), the growth in assay [1] was 98.9%; in assay [2], 99.1%; in assay [3] it was 101%; in assay [4] it was 117%; in assay [5], 88.4%; in assay [6], 107%. For the same compound, the growth was 111% in assay [7], 82.9% in assay [8] and 99.6% in assay [9].

Take `COc1ccc(C(=O)N2N=C(c3ccc(Br)cc3)CC2c2cn(-c3ccccc3)nc2-c2ccccc2)cc1` (configuration not stated): the growth in assay [1] was 67.9%; in assay [2], 31.5%; in assay [3], 101%; in assay [4], 67.5%; in assay [5], 76.6%; in assay [6], 85.2%. Besides, the growth in assay [7] was 53.4%; in [8], 85.2%; in [9], 41.5%.

`Cc1ncc(C(=O)Nc2ccc(CN3CCN(C)CC3)c(C(F)(F)F)c2)cc1C#Cc1c(N)ncc2ccccc12`: the growth in assay [1] was -47.5% (active); in assay [2], -85.7% (active); in assay [3], -92.6% (active); in [4] it was -58.8% (active); in [5] it was -2.88% (active); in assay [6], -77.1% (active). Moreover, the growth in [7] was -68.9% (active); in assay [8], -25.5% (active); in [9], -70% (active).
